RMI FANCM FP: blocks RMI1/RMI2 complex binding to FANCM MM2 peptide. Fluorescence polarization, RMI core complex with F-MM2 peptide; active compounds read low. FP signal (polarization) at 33 µM. 0.58% of 70,000 active. AID 1159607; in the data active means FP signal below about 40
A number is an active result; . = inactive; ! = repeats disagree. The full list was thinned out, with hits kept by preference.

SMILES	RMI FANCM FP
CCn1c(=NC(=O)c2ccn(C)n2)sc2c(C)cc(C)cc21	.
Fc1ccc(-c2csc(N/N=C\c3ccccc3)n2)cc1	.
O=C1N=C(N2CCN(c3ccccc3F)CC2)S/C1=C\c1cccnc1	.
Cc1ccc(C(=O)Nc2nnc(SCc3cccc(C(F)(F)F)c3)s2)cc1[N+](=O)[O-]	.
CC(=O)O[C@H]1C[C@@H]2CC[C@@H]3[C@H](CC[C@@]4(C)[C@H]3C[C@H]([N+]3(C)CCCCC3)[C@@H]4OC(C)=O)[C@@]2(C)C[C@@H]1[N+]1(C)CCCCC1	.
COc1ccc(CC(=O)NCC(c2cccc3ccccc23)N(C)C)cc1 (stereo not given)	.
CC1=C(C(=O)Nc2cccnc2)C(c2cccc(F)c2)n2nc(SCc3ccccc3Cl)nc2N1 (stereo not given)	.
CC(C)(CCOC(=O)c1ccc([N+](=O)[O-])o1)Nc1ccc(C(F)(F)F)cc1[N+](=O)[O-]	40
CC1CCC(C(C)C)C(OP(=O)(c2ccc(N(C)C)cc2)C(Nc2ccccc2)c2ccccc2)C1 (stereo not given)	.
O=C1C=CC(=NS(=O)(=O)c2ccc(F)cc2)C=C1	2
NC[C@H]1O[C@H](OC2[C@@H](N)C[C@@H](N)[C@H](O)[C@H]2O[C@@H]2O[C@H](CO)[C@@H](O)[C@H]2O)[C@H](N)[C@@H](O)[C@@H]1O (stereo not given in full)	.
Cc1cc(=O)oc2c(O)c(O)ccc12	.
Cc1ccc(C)c(S(=O)(=O)C(C#N)c2nc3ccccc3nc2N2CCCC2)c1 (stereo not given)	5
O=C(NNC(=O)c1ccc2nccnc2c1)c1ccc(C(F)(F)F)cc1	.
N#CC(C#N)=C1CCC(=C(C#N)C#N)CC1	31
O=C(CCS(=O)(=O)c1ccc(Cl)cc1)Nc1nnc(-c2ccc(Br)s2)o1	.
CC(=O)c1cccc(N2C(=O)c3cccc([N+](=O)[O-])c3C2=O)c1	29
CC1CCN(C2=NC(=O)/C(=C\c3ccccc3)S2)CC1	.
Cc1nc(Sc2nc3ccccc3o2)c2c3c(sc2n1)CCCC3	30
CCCN1CCCc2cc(CCNC(=O)COCC)ccc21	27
CC(C)c1ccc(NC(=O)C(=O)NCC2CCN(Cc3ccco3)CC2)cc1	.
O=C1c2ccccc2C(=O)c2cc(Cl)c(Cl)cc21	.
CC(C)c1ccc(NC(=O)CSc2nc3c(c(=O)[nH]2)CN(Cc2ccccc2)CC3)cc1	.
Nc1ncnc(Cl)c1N	17
COCCN1CCCc2ccc(NS(=O)(=O)c3ccccc3Cl)cc21	.
SMILES	RMI FANCM FP
CC(=O)c1c(C)nn(-c2ccccc2)c1-c1ccccc1[N+](=O)[O-]	.
COc1cc(C(=O)Nc2ccccc2N2CCCCC2)cc(OC)c1OC	.
COc1ccc(S(=O)(=O)NCC(c2ccc(N(C)C)cc2)N2CCc3ccccc3C2)cc1OC (stereo not given)	.
COc1ccc(NC(=O)NCC(c2ccc3c(c2)CCN3C)N2CCOCC2)cc1OC (stereo not given)	.
COc1ccc(Cc2nc3ccccc3[nH]2)cc1	.
Cc1ccc(-n2cc(C(=O)N3CCN(c4ccc(F)cc4)CC3)nn2)cc1C	.
c1ccc(NCc2ccco2)nc1	.
CCOc1cccc2cc(C(=O)Nc3c(C)nc4sc(C)c(C)n4c3=O)c(=O)oc12	.
Cc1ccc(N/C=C(\C#N)c2nc3ccccc3[nH]2)cc1	.
N#Cc1c(N)sc2c1CCC2	.
CCOC(=O)CNC(=O)c1cc([N+](=O)[O-])ccc1Oc1ccc(OC)cc1	.
O=C1c2cccc(O)c2C(=O)c2c(O)cccc21	27
c1c2c(cc3sc(N4CCN(c5nc6cc7c(cc6s5)OCCO7)CC4)nc13)OCCO2	.
CCOc1ccccc1NC(=O)C(=O)NCCN1CCN(c2ccccc2F)CC1	.
CN(C)S(=O)(=O)N1CCN(c2ccccn2)CC1	.
COc1ccc(OC)c(/C=N\NC(=O)CNC(=O)c2c(F)cccc2Cl)c1	.
Nc1ccc(Oc2cccnc2)nc1	-6
Cc1ccc(C=Nc2sc(C)c(C)c2C#N)s1	.
Cc1ccc(NC(=O)C(=O)NCCN2CCN(c3ccccc3F)CC2)cc1C	.
CCCN1CCCc2cc(CCNC(=O)Cc3cccc(C)c3)ccc21	.
O=C(O)CC1SC(=Nc2ccc(O)cc2)NC1=O (stereo not given)	.
COc1ccccc1CNC(=O)CSc1ncc(-c2ccc(Cl)cc2)n1C	.
O=S(=O)(Nc1ccc2c(c1)CN(S(=O)(=O)c1ccccc1)CC2)c1ccc2c(c1)OCCO2	.
O=C1C=CC(=NS(=O)(=O)c2ccc3ccccc3c2)C=C1	.
O=C1NC(=S)/C(=C/c2cccnc2)S1	-19
SMILES	RMI FANCM FP
CC(C)c1ccc(C2C(C(=O)/C=C/c3ccco3)=C(O)C(=O)N2CCCn2ccnc2)cc1 (stereo not given)	.
Cc1ccc(S(=O)(=O)N=Cc2cccc([N+](=O)[O-])c2)cc1	.
Cc1ccc(C)c(N2CCN(S(=O)(=O)c3ccsc3C(=O)n3nc(C)cc3C)CC2)c1	.
N#CC(=C(O)c1ccccc1Br)c1nc2ccccc2[nH]1	14
O=C(NCCn1nc(-c2cccnc2)ccc1=O)c1ccc(Cl)cc1Cl	.
O=C1NC(=Nc2ccc(Cl)cc2)SC1Cc1cccc([N+](=O)[O-])c1 (stereo not given)	.
CO/N=C(/C(=O)N[C@@H]1C(=O)N2C(C(=O)O)=C(C[N+]3(C)CCCC3)CS[C@H]12)c1csc(N)n1	.
